Bioassay records from PubChem BioAssay.
Dicer processing: human Dicer pre-microRNA cleavage inhibition; cat-ELCCA pre-miR-21 Dicer processing, chemiluminescence; active compounds read high; z-score at 25 µM; 47,000 compounds, 6% hits; in the data active = z-score above about 3, passing the limit was not always enough;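 note: plate controls were vehicle for no effect and no enzyme for full effect; higher signal means more uncleaved substrate so more Dicer inhibition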
Active calls of the source: *. Only a selection was taken, and hits are over-represented in it overall.

SMILES | Dicer processing
O=c1nc(Nc2ccccc2)c2ccccc2[nH]1 | 1.6
O=S(=O)(Nc1cccc2ccccc12)c1cccs1 | 2.4
Cc1nnsc1C(=O)Nc1cc(-c2ccccc2)nn1C | -1.2
CC(C)OC(=O)CSc1n[nH]c(=O)[nH]c1=O | 4.3
Cc1ccccc1C1=NC(C(F)(F)F)(C(F)(F)F)N=C(N2CCOCC2)O1 | -0.79
CCOC(=O)Cc1csc(N2C(=O)CC(c3ccccc3)CC2=O)n1 | -0.18
CCOC(=O)NNC(=O)NCCCc1ccc2ccc3cccc4ccc1c2c34 | 2.3
Brc1cc2c(cc1Cn1c(-c3cncs3)nc3ccccc31)OCO2 | 4.3*
CC(C)CCSc1nc(N2CCCC2)c2c(c1C#N)CC(C)(C)OC2 | 3.1*
COC(=O)CNC(=O)c1cccnc1Sc1cc(OC)ccc1OC | -0.39
COc1ccc(C(=O)CC(=O)c2ccc(C(C)(C)C)cc2)cc1 | -0.14
O=C1c2oc3ccccc3c(=O)c2C(c2ccc(O)cc2)N1c1nncs1 (stereo not given) | -1.4
CC(=O)OCC(=O)[C@@]1(O)CCC2C3CC[C@@]4(C)CCCCC4(C)C3CCC21C (stereo not given in full) | -1.6
Cc1ccc(S(=O)(=O)N(Cc2ccccc2)C(C#N)c2ccc3c(c2)OCO3)cc1 (stereo not given) | -0.46
CCCCN1C(=O)C2(/C(=C(/O)c3ccc(C)cc3)C(=O)C(=O)N2CCCOC)c2ccccc21 (stereo not given) | 5.1*
Cc1ccc(NC(=O)CC2Sc3ccccc3NC2=O)c([N+](=O)[O-])c1 (stereo not given) | -0.62
Cc1nc2ccc(Br)cc2c(=O)o1 | -0.27
Cc1noc(C)c1S(=O)(=O)NNC(=O)Nc1ccc(Cl)cc1 | 0.54
CCCCCOC(=O)C1=C(C)NC2=C(C(=O)CC(C)(C)C2)C1c1ccc(OC)cc1OC (stereo not given) | 3.9
Cc1cc(N2CCOCC2)nc(N2CCOCC2)n1 | 0.53
O=C1CN(c2ccccc2O)CC1=O | 0.72
Cc1ccc2oc3c(c(=O)c2c1)C(c1ccc(F)cc1)N(Cc1ccc2c(c1)OCO2)C3=O (stereo not given) | 1.6
CSc1sc(-c2nc(C(C)(C)C)cs2)c2c1C(=O)CCC2 | 0.15
O=C1OC(/C=C/c2ccccc2)=NC/1=C/c1ccc(Cl)cc1 | 2.1
C=CCOc1cccc(C2c3c(oc4ccc(F)cc4c3=O)C(=O)N2CCOC)c1 (stereo not given) | -1.4
SMILES | Dicer processing
O=C1NC(c2ccccc2)=N/C1=C/c1ccccc1Cl | -0.74
O=C(O)CC1SC(Cc2ccc(Cl)cc2)=NC1=O (stereo not given) | -0.42
Nc1c(C(=O)Nc2ccccc2)c(-c2cccs2)nn1-c1ccc([N+](=O)[O-])cc1 | -1
c1ccc(CN2CCC(N3CCN(C4CCCCC4)CC3)CC2)cc1 | 0.42
Cc1ccccc1NC(=O)Nc1cc(-c2ccccc2)nn1C | 3
CCOC(=O)C1=C(C)NC2=C(C(=O)c3ccccc32)C1c1ccccc1 (stereo not given) | -0.36
O=C1c2cccc3cccc(c23)C(=O)N1CC1CCC(CN2C(=O)c3cccc4cccc(c34)C2=O)CC1 (stereo not given) | 0.5
O=C1CCC(=O)N1CNc1ccccn1 | 3.4*
Cc1ccc(N=Cc2ccc(Cl)c(Cl)c2)cc1Cl | 0
Cc1ccc(OCCSc2nc3ccccc3o2)cc1 | -1.5
Cc1ccc2nc(-c3cc4ccccc4o3)oc(=O)c2c1 | -0.92
C=CCOc1ccc(C2c3c(oc4ccccc4c3=O)C(=O)N2c2ccccn2)cc1 (stereo not given) | 4.1*
Cn1c(=O)c2c(nc(NCc3cccnc3)n2Cc2ccc(F)cc2)n(C)c1=O | -0.81
COc1ccc(CSc2nc(-c3ccccc3)nc3c2COC(C)(C)C3)cc1 | 0.2
O=C1CSC(=O)N1C(c1ccccc1)(c1ccccc1)c1ccccc1 | 4.5*
COC(=O)CSc1nc(N)nc(C)c1Cl | 2.7
Cc1ccccc1C1CC(=O)c2c(ccc3ccccc23)N1 (stereo not given) | 2
Cc1ncc(S(=O)(=O)Cc2cccs2)c(N)n1 | 5.2*
CCOC(=O)c1ncn(Cc2ccccc2)c1N | 3.4*
Cc1cc(-c2nnc(SCC(=O)c3ccc4c(c3)OCCO4)o2)no1 | -1.3
COc1ccc(-c2nnc(SCc3cccc(Cl)c3)o2)c(OC)c1 | -0.48
O=C(O)c1cccc(NC2=NS(=O)(=O)c3ccccc32)c1 | -0.08
Cc1cc(C)nc(N2CCN(c3nc(C)cc(C)n3)CC2)n1 | 4.2*
CC(C)NS(=O)(=O)c1ccccc1I | -0.82
Cc1ccc(C(=O)NC(Nc2ncccn2)(C(F)(F)F)C(F)(F)F)cc1 | 1.5
SMILES | Dicer processing
COc1ccc(C2C(C(=O)O)c3ccccc3C(=O)N2C2CCN(Cc3ccccc3)CC2)cc1 (stereo not given) | 0.59
O=C(CC1(O)C(=O)Nc2ccc(Br)cc21)c1ccc(Cl)cc1 (stereo not given) | 15
CC(C)(C)c1ccc(NC(=O)N(CCC#N)CCc2ccccn2)cc1 | -2
CCCc1c(O)ccc2c1OC(C)(CCC(=O)OC)CC2=O (stereo not given) | -0.59
CCOC(=O)NC(=S)Nc1ccc(C(C)(C)C)cc1 | 5.1*
COc1ccc(-c2nnc(Nc3cccc(O)c3)c3ccccc23)cc1 | 3.9*
COc1ccc(-c2noc(CSc3nc4ccccc4[nH]3)n2)c(OC)c1 | 1.4
Cc1cc(C)c(S(=O)(=O)N2CCN(Cc3ccc4c(c3)OCO4)CC2)cc1C | 5.2
Cc1ccc(Sc2ncccc2NC(=O)c2cccs2)cc1 | -0.54
CC(C)(C)c1ccc(OCc2nnc(N)s2)cc1 | 4*
CC(C)[C@H](NS(=O)(=O)c1ccc(F)cc1)C(=O)O | 1.3
O=S(=O)(Nc1ccc(OCc2ccccc2)cc1)c1ccc2c(c1)OCCO2 | 3.4*
CCCS(=O)(=O)c1c(S(=O)(=O)CCC)c2ccccn2c1C(=O)OC | 0.22
C#CCOc1ccc(C2C(C#N)=C(N)Oc3cc(O)ccc32)cc1OCC (stereo not given) | 1.7
O=C(O)CCSc1n[nH]c2nc3ccccc3n12 | -1.2
Cn1c(=O)c2c(c3ccccc31)OC(=O)CC2c1cccc(F)c1 (stereo not given) | 2.1
Cc1nn(C)cc1CN(C)C(=O)c1cc2n(n1)C(C(F)(F)F)CC(c1ccccc1)N2 (stereo not given) | 0.7
Cc1ccc(-c2nnc(SCC(=O)OC(C)C)o2)cc1 | 2
O=C(c1nn2c(c1Cl)NC(c1ccc(Cl)cc1)CC2C(F)(F)F)N1CCSCC1 (stereo not given) | 0.58
COc1ccc(-c2nc3ccccc3n3cc4c(=O)n(C)c(=O)n(C)c4c23)cc1OC | -1
O=C(O)CSC(CC(=O)c1ccc(Cl)cc1)c1ccc(Cl)c(Cl)c1 (stereo not given) | 1.4
CSc1nn(-c2ccccc2)cc1-c1noc(-c2ccc(Cl)cc2)n1 | -0.3
COc1cccc(C(=O)Nc2nc(SCc3ccc(Cl)cc3)n[nH]2)c1 | -0.48
CC1=CC(C)(C)N2C(=O)C(=O)c3cc(OC(=O)c4ccccc4Br)cc1c32 | 1.7
